# PubChem BioAssay (Tox21)
# Where “and” joins values, the source holds several entries; their conditions need not be identical. Equal entries are not always repeated. Calls of active or inactive are those of the source. Where a call stands in place of a potency, no number is given. Unless noted, the call rests on the fitted dose curve; in most records, active means well fitted curve in the direction sought with a large enough effect in the repeat runs; inconclusive means weak or mixed curves; inactive means no such curve, though single readings can be large; an effect the other way counts as inactive or inconclusive.
# How the values were obtained:
# [1] = qHTS assay for small molecule agonists of the p53 signaling pathway (AID 651631; calls by dose curve; further: nearly all actives have a fitted effect of over 15% in size; further: potency means the concentration at half of the fitted maximal effect)
# How it was run: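 Quantitative high-throughput format: 4,000 p53RE-bla HCT-116 cells/well, 5 h pre-incubation, 16 h compound exposure at 37 °C, 2 h room-temperature substrate step, fluorescence intensity measured.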
# [2] = qHTS assay for small molecules that induce genotoxicity in human embryonic kidney cells expressing luciferase-tagged ATAD5 (AID 651632); further: nearly all actives have a fitted effect of over 15% in size; further: potency means the concentration at half of the fitted maximal effect
# How it was run: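 A rise in luciferase signal from ATAD5-tagged HEK293T cells marks genetic stress. Cells were exposed to compounds for 16 hr at 37C, 5% CO2, then luciferase was quantified after a 30 min room-temperature incubation with Amplite.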
# [3] = qHTS assay for small molecule disruptors of the mitochondrial membrane potential - cell viability (AID 720634; calls by dose curve; further: nearly all actives have a fitted effect of over 20% in size; further: potency means the concentration at half of the fitted maximal effect)
# How it was run: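 Cytotoxicity was quantified from ATP content by CellTiter-Glo luminescence in the same wells as the MMP dye read-out. HepG2 (2,000 cells/well) were plated overnight and exposed to compounds for 1 hr at 37 C.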
# [4] = qHTS assay to test for compound auto fluorescence at 535 nm (green) in HepG2 cells (AID 720675)
# [5] = qHTS assay to test for compound auto fluorescence at 535 nm (green) in HEK293 cells (AID 720680)
# [6] = qHTS assay for identifying genotoxic compounds that show differential cytotoxicity against isogenic chicken DT40 cell lines with known DNA damage response pathways - Rev3 mutant cell line (AID 743014); further: nearly all actives have a fitted effect of over 55% in size; further: potency means the concentration at half of the fitted maximal effect
# [7] = qHTS assay for identifying genotoxic compounds that show differential cytotoxicity against isogenic chicken DT40 cell lines with known DNA damage response pathways - Rad54/Ku70 mutant cell line (AID 743015); further: nearly all actives have a fitted effect of over 60% in size; further: potency means the concentration at half of the fitted maximal effect
# [8] = qHTS assay to identify small molecule antagonists of the thyroid receptor (TR) signaling pathway - cell viability counter screen (AID 743064); further: nearly all actives have a fitted effect of over 50% in size; further: potency means the concentration at half of the fitted maximal effect
# How it was run: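 Compounds were tested on GH3.TRE-Luc cells in the presence of T3 at 1 nM final. Following 23.5 h at 37 °C, cell viability was quantified by CellTiter-Fluor.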
# [9] = qHTS assay to identify small molecule antagonists of the thyroid receptor (TR) signaling pathway (AID 743065); further: nearly all actives have a fitted effect of over 55% in size; further: potency means the concentration at half of the fitted maximal effect
# How it was run: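 GH3.TRE-Luc rat pituitary cells (two TREs driving luciferase) were dosed with compound, then stimulated with 1 nM T3 (final) for 23.5 h at 37 C. ONE-Glo luminescence was the read-out, with CellTiter-Fluor fluorescence as the cytotoxicity counter-screen.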
# [10] = target: Estrogen receptor (Homo sapiens) (UniProt P03372); experiment: qHTS assay to identify small molecule antagonists of the estrogen receptor alpha (ER-alpha) signaling pathway (AID 743069; active means well fitted curve in the direction sought with a large enough effect in the signal ratio in the repeat runs, not every such curve was filed as active; inconclusive means weak or mixed curves, or effect the other way; inactive means no such curve, though single readings can be large or run the other way; the % refers to the signal ratio)
# Sequence of Estrogen receptor (Homo sapiens) (P03372 whole entry, looked up): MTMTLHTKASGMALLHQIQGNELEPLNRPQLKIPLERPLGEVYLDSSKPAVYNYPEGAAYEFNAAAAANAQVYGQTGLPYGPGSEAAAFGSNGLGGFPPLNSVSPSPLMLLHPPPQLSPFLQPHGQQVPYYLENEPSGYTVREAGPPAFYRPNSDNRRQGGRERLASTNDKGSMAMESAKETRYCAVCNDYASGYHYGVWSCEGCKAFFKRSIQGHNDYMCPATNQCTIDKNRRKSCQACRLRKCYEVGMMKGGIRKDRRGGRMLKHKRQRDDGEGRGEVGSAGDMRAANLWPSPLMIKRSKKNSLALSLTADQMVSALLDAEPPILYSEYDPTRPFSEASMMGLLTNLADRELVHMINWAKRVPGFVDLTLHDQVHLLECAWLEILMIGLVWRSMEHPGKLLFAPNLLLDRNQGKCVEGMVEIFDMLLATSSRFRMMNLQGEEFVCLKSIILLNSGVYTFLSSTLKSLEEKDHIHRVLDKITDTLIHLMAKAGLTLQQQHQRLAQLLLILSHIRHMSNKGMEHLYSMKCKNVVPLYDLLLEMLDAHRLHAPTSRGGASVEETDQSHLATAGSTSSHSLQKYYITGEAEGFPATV
# How it was run: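 In this cell-based reporter format, GripTite HEK293 cells harbouring ER-alpha-UAS-bla were grown overnight with 2% charcoal-stripped FBS, dosed with DMSO-dissolved compounds, then challenged with 17beta-estradiol. After 18 hr at 37C, beta-lactamase activity was detected by FRET fluorescence.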
# [11] = target: Estrogen receptor (Homo sapiens) (UniProt P03372); experiment: qHTS assay to identify small molecule agonists of the estrogen receptor alpha (ER-alpha) signaling pathway (AID 743075; calls by dose curve; further: potency means the concentration at half of the fitted maximal effect)
# [12] = target: Estrogen receptor (Homo sapiens) (UniProt P03372); experiment: qHTS assay to identify small molecule agonists of the estrogen receptor alpha (ER-alpha) signaling pathway using the BG1 cell line (AID 743079); further: nearly all actives have a fitted effect of over 20% in size; further: potency means the concentration at half of the fitted maximal effect
# [13] = qHTS assay to identify small molecule antagonists of the estrogen receptor alpha (ER-alpha) signaling pathway using the BG1 cell line (AID 743080; calls by dose curve;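 further: BG1 cells stimulated with 17beta-estradiol alongside compound; nearly all actives have a fitted effect of over 25% in size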; further: potency means the concentration at half of the fitted maximal effect)
# How it was run: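 Readout is ONE-Glo luminescence, taken 30 min at room temperature after reagent addition, preceded by a CellTiter-Fluor viability read; BG1-Luc-4E2 cells had received compound and 17beta-estradiol for 21.5 h at 37 C.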
# [14] = target: Aryl hydrocarbon receptor (Homo sapiens) (UniProt P35869); experiment: qHTS assay to identify small molecule that activate the aryl hydrocarbon receptor (AhR) signaling pathway (AID 743085); further: nearly all actives have a fitted effect of over 15% in size; further: potency means the concentration at half of the fitted maximal effect;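 on activation: HG2L7.5c1 human HepG2 liver cells with stably integrated DRE-driven firefly reporter; series mostly up to about 70 µM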
# Sequence of Aryl hydrocarbon receptor (Homo sapiens) (P35869 whole entry, looked up): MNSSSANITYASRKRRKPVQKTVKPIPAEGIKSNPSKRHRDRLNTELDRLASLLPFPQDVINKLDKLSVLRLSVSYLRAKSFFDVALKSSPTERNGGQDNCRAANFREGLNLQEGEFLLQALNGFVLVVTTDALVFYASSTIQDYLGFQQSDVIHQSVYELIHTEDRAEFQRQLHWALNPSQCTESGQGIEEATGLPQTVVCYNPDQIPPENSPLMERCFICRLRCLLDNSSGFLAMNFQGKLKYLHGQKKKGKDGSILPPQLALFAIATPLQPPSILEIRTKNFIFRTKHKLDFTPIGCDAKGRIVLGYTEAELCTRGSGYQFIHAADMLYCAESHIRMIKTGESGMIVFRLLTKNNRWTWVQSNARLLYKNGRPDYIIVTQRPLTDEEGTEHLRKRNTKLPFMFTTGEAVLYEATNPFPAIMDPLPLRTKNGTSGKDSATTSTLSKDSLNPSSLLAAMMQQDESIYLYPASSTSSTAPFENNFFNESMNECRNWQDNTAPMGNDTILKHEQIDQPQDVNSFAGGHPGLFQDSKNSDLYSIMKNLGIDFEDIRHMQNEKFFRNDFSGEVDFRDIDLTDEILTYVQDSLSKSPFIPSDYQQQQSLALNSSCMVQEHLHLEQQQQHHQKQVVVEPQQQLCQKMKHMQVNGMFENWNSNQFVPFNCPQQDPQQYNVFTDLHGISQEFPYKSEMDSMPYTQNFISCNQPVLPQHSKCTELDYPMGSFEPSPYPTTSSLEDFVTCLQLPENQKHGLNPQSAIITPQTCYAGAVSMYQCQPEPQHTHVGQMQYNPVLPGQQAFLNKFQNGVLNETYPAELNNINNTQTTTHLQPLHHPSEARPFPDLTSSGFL
# How it was run: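 24 h compound exposure, 37C, HepG2-derived HG2L7.5c1 cells with DRE-responsive luciferase. Readouts: fluorescence viability, then luminescence at room temperature after 30 min.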
# [15] = qHTS assay for small molecule disruptors of the mitochondrial membrane potential (AID 720635); further: potency means the concentration at half of the fitted maximal effect
# How it was run: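 HepG2 cells exposed to compound 1 hr at 37C, then Mito-MPS dye 30 min. Ratio read of aggregate (540/590 nm) versus monomer (490/535 nm) fluorescence.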
# [16] = qHTS assay for identifying genotoxic compounds that show differential cytotoxicity against isogenic chicken DT40 cell lines with known DNA damage response pathways - wild type cell line (AID 743012); further: nearly all actives have a fitted effect of over 60% in size; further: potency means the concentration at half of the fitted maximal effect
# How it was run: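 Viability by ATP luminescence (CellTiter-Glo, 30 min RT) after 40 h compound treatment at 37 C/5% CO2, using 300 parental DNA repair-proficient DT40 cells per well.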
# [17] = qHTS assay to identify small molecule antagonists of the estrogen receptor alpha (ER-alpha) signaling pathway using the BG1 cell line - cell viability counter screen (AID 743081);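 further: compound given together with 17beta-estradiol as the ER stimulus; series mostly up to about 70 µM; nearly all actives have a fitted effect of over 45% in size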
# [18] = target: Glucocorticoid receptor (Homo sapiens) (UniProt P04150); experiment: qHTS assay to identify small molecule agonists of the glucocorticoid receptor (GR) signaling pathway (AID 720691; active means well fitted activation curve with a large enough effect in the signal ratio in the repeat runs, not every such curve was filed as active; inconclusive means weak or mixed curves, or effect the other way; inactive means no such curve, though single readings can be large or run the other way; the % refers to the signal ratio)
# Sequence of Glucocorticoid receptor (Homo sapiens) (P04150 whole entry, looked up): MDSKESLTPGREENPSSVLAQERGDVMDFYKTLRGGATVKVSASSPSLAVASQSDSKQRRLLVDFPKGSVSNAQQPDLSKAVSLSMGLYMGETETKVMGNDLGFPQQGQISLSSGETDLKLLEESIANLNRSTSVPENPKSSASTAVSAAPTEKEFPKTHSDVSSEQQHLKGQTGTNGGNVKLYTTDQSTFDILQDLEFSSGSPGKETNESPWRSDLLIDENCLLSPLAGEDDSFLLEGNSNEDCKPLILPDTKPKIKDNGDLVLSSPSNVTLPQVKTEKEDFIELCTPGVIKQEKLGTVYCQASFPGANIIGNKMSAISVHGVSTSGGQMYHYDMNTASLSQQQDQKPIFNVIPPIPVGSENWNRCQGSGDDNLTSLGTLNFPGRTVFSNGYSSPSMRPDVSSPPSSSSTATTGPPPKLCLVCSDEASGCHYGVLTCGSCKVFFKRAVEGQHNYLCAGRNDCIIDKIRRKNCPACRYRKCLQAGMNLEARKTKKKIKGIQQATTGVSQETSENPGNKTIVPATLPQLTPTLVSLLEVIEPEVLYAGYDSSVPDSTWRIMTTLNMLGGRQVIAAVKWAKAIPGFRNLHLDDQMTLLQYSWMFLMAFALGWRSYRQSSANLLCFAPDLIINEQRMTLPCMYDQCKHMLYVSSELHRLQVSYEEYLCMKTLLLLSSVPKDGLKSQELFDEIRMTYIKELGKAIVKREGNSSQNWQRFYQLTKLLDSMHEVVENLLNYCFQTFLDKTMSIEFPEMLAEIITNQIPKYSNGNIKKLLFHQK
# How it was run: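 Agonist-mode qHTS in HeLa cells stably expressing a glucocorticoid-response-element beta-lactamase reporter. Fluorescence intensity read with FRET substrate (2 h, room temperature) after 18 h compound treatment at 37 C.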
# [19] = tested on: thyroid hormone receptor (rat, GH3 cells); experiment: qHTS assay to identify small molecule agonists of the thyroid receptor (TR) signaling pathway (AID 743066; calls by dose curve)
# [20] = target: Peroxisome proliferator-activated receptor gamma (Homo sapiens) (UniProt P37231); experiment: qHTS assay to identify small molecule agonists of the peroxisome proliferator-activated receptor gamma (PPARg) signaling pathway (AID 743094; active means well fitted activation curve with a large enough effect in the signal ratio in the repeat runs, not every such curve was filed as active; inconclusive means weak or mixed curves, or effect the other way; inactive means no such curve, though single readings can be large or run the other way; the % refers to the signal ratio)
# Sequence of Peroxisome proliferator-activated receptor gamma (Homo sapiens) (P37231 whole entry, looked up): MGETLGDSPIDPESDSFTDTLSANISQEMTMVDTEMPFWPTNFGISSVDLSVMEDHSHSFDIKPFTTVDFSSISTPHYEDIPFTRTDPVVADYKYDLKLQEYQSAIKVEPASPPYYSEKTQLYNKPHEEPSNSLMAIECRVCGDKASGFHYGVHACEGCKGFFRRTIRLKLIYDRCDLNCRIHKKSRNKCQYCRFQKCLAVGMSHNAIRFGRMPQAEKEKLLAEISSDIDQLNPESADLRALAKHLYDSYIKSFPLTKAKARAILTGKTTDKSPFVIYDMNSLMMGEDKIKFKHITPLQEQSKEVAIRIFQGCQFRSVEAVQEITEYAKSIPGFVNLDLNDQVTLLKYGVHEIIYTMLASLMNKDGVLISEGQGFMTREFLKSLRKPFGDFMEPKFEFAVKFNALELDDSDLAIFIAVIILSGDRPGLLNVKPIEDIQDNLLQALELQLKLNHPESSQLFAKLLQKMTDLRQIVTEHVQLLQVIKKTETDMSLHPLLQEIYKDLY
# How it was run: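 Agonist activity was taken from a beta-lactamase reporter (FRET substrate, 1 h at room temperature) in HEK293H cells carrying a PPARg UAS-bla construct. Compounds in DMSO were incubated 17 h at 37C after a 5 h cell pre-incubation.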
Structure (SMILES),Potency [1],Potency [2],Potency [3],Potency [4],Potency [5],Potency [6],Potency [7],Potency [8],Potency [9],Potency [10],Potency [11],Potency [12],Potency [13],Potency [14],Potency [15],Potency [16],Potency [17],Potency [18],Potency [19],Potency [20]
CC(C)[C@H]1C(=O)N2CCC[C@H]2[C@]2(O)O[C@](NC(=O)[C@@H]3C[C@@H]4c5cccc6[nH]cc(c56)C[C@H]4N(C)C3)(C(C)C)C(=O)N12,inactive,inactive,inactive,inactive,inactive,29.8 µM (active),26.6 µM (active),29.8 µM (active),29.8 µM (active),inactive,inactive,11.9 µM (active),inactive,inactive,–,–,–,–,–,–
CN1CC[C@@]23CCCC[C@@H]2[C@@H]1Cc1ccc(O)cc13,–,inactive,inactive,inactive,inactive,–,inactive,inactive,–,inactive,inactive,–,inactive,inactive,inactive,inactive,inactive,–,–,–
C[C@@H](N)C(=O)c1ccccc1,–,inactive,–,inactive,inactive,inactive,–,inactive,inactive,–,inactive,inactive,inactive,–,inactive,inactive,inactive,inactive,inactive,inactive
CC(N)Cc1ccc2c(c1)OCO2 (stereo not given),inactive,inactive,inactive,inactive,inactive,inactive,inactive,inactive,inactive,–,inactive,inactive,inactive,inactive,inactive,inactive,inactive,inactive,inactive,–
CC(C)=CCN1CC[C@]2(C)c3cc(O)ccc3C[C@H]1[C@H]2C,inactive,inactive,inactive,–,inactive,27.3 µM (active),27.3 µM (active),inactive,–,inactive,inactive,30.6 µM (active),inactive,inactive,inactive,24.3 µM (active),inactive,–,inactive,inactive
C[C@]12CC[C@@H]3c4ccc(OC(=O)N(CCCl)CCCl)cc4CC[C@H]3[C@@H]1CC[C@@H]2OP(=O)(O)O,7.5 µM (active) and 29.8 µM (active),–,inactive,inactive,inactive,inactive,inactive,–,–,–,21.3 nM [inconclusive] (active) and 16.9 nM [inconclusive] (active),4.7 nM (active) and 16.8 nM (active),inactive,inactive,–,inactive,inactive,inactive,–,inactive
CCCCCc1cc(O)c2c(c1)OC(C)(C)c1ccc(C)cc1-2,–,inactive,–,inactive,inactive,11.9 µM (active),11.9 µM (active),13.3 µM (active),13.3 µM (active),–,–,–,29.8 µM (active),–,–,9.44 µM (active),–,–,–,–
CC[C@H]1[C@@H]2C[C@H]3[C@@H]4N(C)c5ccccc5[C@]45C[C@@H](C2[C@H]5O)N3[C@@H]1O (stereo not given in full),inactive,inactive,–,inactive,inactive,inactive,inactive,inactive,inactive,inactive,inactive,inactive,inactive,inactive,–,–,inactive,inactive,inactive,inactive
Oc1cc[c]([Hg][Cl])cc1,23.7 µM (active),4.22 µM (active) and 8.41 µM (active),16.8 µM (active),–,inactive,750 nM (active) and 841 nM (active),0.473 µM (active),596 nM (active) and 841 nM (active),422 nM (active) and 531 nM (active),–,21.3 µM [inconclusive] (active),–,–,inactive,–,–,inactive,–,–,–
CNC(C)Cc1ccccc1 (stereo not given),inactive,inactive,inactive,inactive,–,inactive,–,–,inactive,–,–,–,–,–,–,inactive,inactive,–,inactive,–
C[C@@H]1[C@@H]2Cc3ccc(O)cc3[C@@]1(C)CCN2CCc1ccccc1,–,inactive,–,inactive,–,9.57 µM (active),7.6 µM (active),60.4 µM (active),53.8 µM (active),–,inactive,–,–,8.53 µM (active),inactive,3.81 µM (active),inactive,–,–,–
COC(=O)[C@H]1[C@@H](OC(=O)c2ccccc2)C[C@@H]2CC[C@H]1N2C,inactive,inactive,inactive,inactive,inactive,–,inactive,inactive,inactive,inactive,inactive,inactive,inactive,–,–,–,inactive,–,inactive,inactive
N#CC(C#N)=Cc1cc(O)c(O)c(O)c1,–,inactive,inactive,–,–,26.6 µM (active),–,26.6 µM (active),–,–,inactive,inactive,inactive,–,–,21.1 µM (active),–,inactive,inactive,inactive
CC1(C)C(C=C(Cl)Cl)C1C(=O)OCc1cccc(Oc2ccccc2)c1 (stereo not given),inactive,–,–,–,–,–,–,–,–,–,–,–,–,inactive,–,–,–,–,–,–
C[C@]12CCC(=O)C[C@@H]1CC[C@@H]1[C@@H]2CC[C@@]2(C)[C@H]1CC[C@]2(C)O,–,inactive,–,–,inactive,inactive,inactive,inactive,–,–,0.477 µM [inconclusive] (active),0.15 µM (active),inactive,inactive,–,–,inactive,inactive,inactive,inactive
COc1ccc(C)cc1N,inactive,–,–,–,–,–,–,–,–,–,–,–,–,inactive,–,–,–,–,–,–
COC(=O)[C@]12CCC(C)(C)C[C@H]1[C@H]1C(=O)C=C3[C@@]4(C)C=C(C#N)C(=O)C(C)(C)[C@@H]4CC[C@@]3(C)[C@]1(C)CC2,–,–,inactive,inactive,inactive,–,–,1.68 µM (active),0.473 µM (active),–,3.01 µM [inconclusive] (active),–,–,inactive,3.76 µM (active),–,–,–,–,–
CCOC(=O)C1(c2ccccc2)CCCN(C)CC1 (stereo not given),–,–,–,inactive,–,inactive,inactive,inactive,inactive,inactive,inactive,inactive,inactive,inactive,inactive,inactive,inactive,inactive,inactive,inactive
